The record followed here is the supplement of paper PMC9477273.

Structures are written as SMILES.

The assay deals with DRIVER-selected RNA biosensor (aptazyme) pool. The assay is described as follows: maximum fold change of ribozyme cleavage across biosensor pool versus no-compound control; higher = stronger biosensor response (ligand inhibits cleavage). The note with it: 10 µM. A digest of the protocol: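 Values are the maximum fold change of cleavage over all biosensors in a CleaveSeq assay, defined as the cleaved:uncleaved read-fraction ratio against a no-compound condition after correction with reference sequences. The 1,730 array-resynthesized ribozyme biosensors were T7-transcribed for 15–30 min at 37°C with 9 mM rNTPs and a single compound at 10 µM final, then reverse-transcribed at 50°C. Read counts came from Illumina sequencing of PCR-barcoded cleaved and uncleaved products.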
Compound `Cc1ccc(-c2noc(CCC(=O)NCCN3CCOCC3)n2)cc1` came in with a maximum fold change of 3.61.

Turning to `Cc1nc(NC(=N)NC(=O)CCN2C(=O)c3ccccc3C2=O)nc2ccccc12`, the maximum fold change was determined as 8.2.

`COc1cccc(/C=C(\C#N)c2nc3ccccc3[nH]2)c1O` gave a maximum fold change of 11.2.

In turn, `CC1=C(c2ccc(C)cc2)S(=O)(=O)N=C1NCCCN1CCc2ccccc2C1` showed a maximum fold change of 3.69.

`COc1ccc2c(c1)c(C(=O)O)c(C)n2CCc1ccc(OC)c(OC)c1` returned a maximum fold change of 2.38.

As for `Cc1cc(C)c(Cn2c(C)c(CNCc3cccc(Cl)c3)c(C(=O)O)c2C)c(C)c1`, the maximum fold change was 1.74.

The compound `O=C(c1cc(-c2ccccc2)n[nH]1)N1CCc2ccccc2C1` yielded a maximum fold change of 4.06.

In turn, `CCOC(=O)N1CCN(C(=O)C2=C(C)C(=O)OC23CCCCC3)CC1` gave a maximum fold change of 4.06.

In turn, `Cc1ccc(C)c(Cn2c(C)c(CNCCCN3CCCC3=O)c(C(=O)O)c2C)c1` yielded a maximum fold change of 2.12.

As to `CCOC(=O)c1ccc(S(=O)(=O)N2CCOCC2)cc1`, the maximum fold change amounted to 1.53.

Take `O=C(CCNC(=O)Cn1cnc2sc3c(c2c1=O)CCCC3)NCC1CCCO1` (stereo unspecified): the maximum fold change worked out at 3.04.

For the compound `C=CCNC(=O)/C(C#N)=C/c1c(Oc2ccccc2)nc2ccccn2c1=O`, the maximum fold change was 9.03.

As for `CCOC(=O)c1ccc(-c2sc3nc(N4CCOCC4)c4c(c3c2N)CC(C)(C)OC4)o1`, the maximum fold change was found to be 2.03.

For the compound `CCOC(=O)c1cnc(SC)nc1N`, the maximum fold change was 3.4.

The compound `COc1ccc(C(=O)Cn2c3ccccc3n3nc(-c4ccccc4)nc23)cc1OC` had a maximum fold change of 4.22.

Regarding `CCN1CCN(C(=O)c2cc(C)nn2-c2ccccc2)CC1`, the maximum fold change was found to be 2.67.

Compound `COc1cccc(-c2cc(C(=O)NC3CCCc4ccccc43)[nH]n2)c1` (stereo unspecified) displayed a maximum fold change of 1.96.

`Cc1ccc(-c2noc(CCC(=O)Nc3cc(C)ccn3)n2)cc1` gave a maximum fold change of 2.17.

As to `Cc1ccc(CS(=O)Cc2ccc(C(=O)NC(C)C)o2)cc1` (stereo unspecified), the maximum fold change was determined as 1.84.

In turn, `CCN1CCCC1CNC(=O)CS(=O)(=O)Cc1nc(-c2ccc(C)cc2)oc1C` (stereo unspecified) yielded a maximum fold change of 2.2.

Turning to `Cc1nn2c(-c3ccncc3)nnc2c2ccccc12`, the maximum fold change amounted to 10.8.

Compound `CCOC(=O)c1c(NC(=O)COc2ccc(Cl)cc2Cl)sc2c1CCC2` yielded a maximum fold change of 3.01.

In turn, `CCOCCCNC(=O)c1cc(C)nn1-c1ccccc1` gave a maximum fold change of 2.81.

`COc1ccc(S(=O)Cc2ccc(C(=O)NC3CC3)o2)cc1` (stereo unspecified) had a maximum fold change of 2.4.

In the case of `COc1ccc(-c2cc3c(=O)n(CC(=O)NCc4ccccn4)ncn3n2)cc1`, the maximum fold change is 3.51.

`CCOC(=O)C1=C(C)NC2=C(C(=O)c3ccccc32)C1c1ccc(C(F)(F)F)cc1` (stereo unspecified) registered a maximum fold change of 2.29.

As to `N#C/C(=Cc1c(Oc2ccc(cc2)Br)nc2n(c1=O)cccc2)/C(=O)NC1CCCCC1`, the maximum fold change stood at 2.99.

Compound `N#C/C(=Cc1c(Oc2ccccc2)nc2n(c1=O)cccc2)/c1nc2c(s1)cccc2` registered a maximum fold change of 21.

Regarding `Cc1ccc(C(=O)N(Cc2ccccc2)c2ccccn2)cc1`, the maximum fold change was 2.65.

`Cc1oc2ncn3c(C)nnc3c2c1C(=O)NC1CC1` registered a maximum fold change of 2.62.

`CC(NC(=O)C1CCC(CNS(=O)(=O)c2ccccc2)CC1)c1ccccc1` (stereo unspecified) yielded a maximum fold change of 2.1.
